Sampled rows, rich in hits. Any-hit rate of the full collection: about 9.4%.
IMPase cell inh = membrane-permeable compound that blocks inositol monophosphatase; P97697; CHO-M1 cells, IP1 accumulation, HTRF TR-FRET ratio; inhibition (IP1 accumulation), % at 46.1 µM; 120,000 tested, under 10 active; AID 901; active = well fitted curve in the direction sought with a large enough effect in the signal ratio, not every such curve was filed as active; inconclusive = small, poorly fitted or top-dose-only effect, or a change in a side signal; inactive = no such curve, though single readings can be large or run the other way; the % refers to the signal ratio;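 note: cells stimulated with carbachol in lithium chloride buffer; plate controls were DMSO basal wells for no effect and reference inhibitor wells for full effect; higher means more IMPase inhibition seen as more IP1 and lower FRET ratio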
Target sequence (P97697 whole entry, looked up): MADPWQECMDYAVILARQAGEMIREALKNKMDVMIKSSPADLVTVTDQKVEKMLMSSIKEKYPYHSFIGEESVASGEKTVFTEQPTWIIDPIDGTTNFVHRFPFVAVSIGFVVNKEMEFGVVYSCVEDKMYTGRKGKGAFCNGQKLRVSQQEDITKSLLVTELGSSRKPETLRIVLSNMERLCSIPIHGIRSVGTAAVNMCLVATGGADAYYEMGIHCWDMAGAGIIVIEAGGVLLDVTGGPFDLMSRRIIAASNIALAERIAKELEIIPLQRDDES
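Elevated IP1 in lysates lowers TR-FRET signal (665/620 ratio and 620 channel reported). Cells were CHO-M1, given carbachol (50 uM as added) plus 50mM LiCl, pH 7.4, 30 min, 37C; compounds titrated up to 46 uM; AC50 by Hill equation.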
ALDH1A1 block = ALDH1A1 (human) enzyme inhibition; Potency, µM (series often up to 75.3 µM), for inactives: at the top dose activity, negative = inhibition, actives largely listed as inhibitors; actives 7.3% (n = 220,000); Purified ALDH1A1, NADH fluorescence, propionaldehyde substrate; P00352; active = well fitted inhibition curve with a large enough effect, not every such curve was filed as active; inconclusive = small, poorly fitted or top-dose-only effect, or another doubt; inactive = no such curve, though single readings can be large or run the other way;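 note: potency is the fitted concentration of half-maximal effect; plate controls were no enzyme wells and a reference inhibitor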
Target sequence (P00352 whole entry, looked up): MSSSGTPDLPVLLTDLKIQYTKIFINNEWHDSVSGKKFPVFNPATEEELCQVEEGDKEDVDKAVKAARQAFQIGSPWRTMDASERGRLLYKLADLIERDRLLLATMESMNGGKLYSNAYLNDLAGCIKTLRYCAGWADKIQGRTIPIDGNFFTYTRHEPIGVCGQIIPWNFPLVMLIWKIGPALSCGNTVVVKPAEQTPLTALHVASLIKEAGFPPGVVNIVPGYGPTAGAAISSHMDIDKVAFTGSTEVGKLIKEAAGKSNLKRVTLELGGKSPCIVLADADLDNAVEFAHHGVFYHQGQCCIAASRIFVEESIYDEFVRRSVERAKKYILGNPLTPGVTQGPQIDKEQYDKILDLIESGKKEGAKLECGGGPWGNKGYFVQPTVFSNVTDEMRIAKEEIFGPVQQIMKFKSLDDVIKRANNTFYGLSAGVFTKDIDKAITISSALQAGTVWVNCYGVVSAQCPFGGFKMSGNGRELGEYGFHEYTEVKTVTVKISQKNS
HTT aggregate = reduces HttQ103-GFP aggregates in PC12 cells; PC12 HttQ103-GFP aggregates, Acumen cytometry, 40 h; Potency, µM (highest dose often 46.1 µM), for the others: at the top dose activity change, negative = inhibition, hits mostly inhibitors; actives 1.1% (n = 220,000); note: potency is the fitted concentration of half-maximal effect; % is set by controls: 0 for no effect and ±100 for the full control effect; nearly all actives have a fitted effect of over 60% in size
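Huntingtin Q103 exon 1–GFP aggregates in induced PC12 cells (100 nM tebufenozide) were quantified by cytometry from lysates, with compounds dosed in titration.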
IMPase Li inh = membrane-permeable IMPase blocker, potentiated with lithium. CHO-M1 cells, IP1 TR-FRET (IP-One), carbachol + lithium. actives 0.35% (n = 210,000). Potency, µM (top dose mostly 59.4 µM), inactives show top-dose activity, negative = IMPase inhibition, most hits filed as inhibitors;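 note: IP1 builds up when IMPase is blocked and the TR-FRET signal falls; potency is the fitted concentration of half-maximal effect; plate controls were basal vehicle for no effect and high inhibitor control for full effect; nearly all actives have a fitted effect of over 50% in size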
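CHO-M1, 2000 cells/well, 16–30 h culture; cpd + low Li+, 30 min 37C; lysis with d2-IP1/Eu-anti-IP1 Ab, 10 min RT; TR-FRET 665/620 ratio and 620 channel; AC50 via Hill.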
HTT ATP protect = protects HTT-Q103 PC12 cells, measured by ATP; PC12 HTT-Q103 induced, cytoprotection, ATP luminescence, 40 h; Potency, µM (top dose mostly 56.4 µM), without a hit: cytoprotection (ATP increase), actives largely listed as activators; actives 0.14% (n = 230,000); AID 1471; note: potency is the fitted concentration of half-maximal effect; % of control where 0% means no effect; nearly all actives have a fitted effect of over 45% in size
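Compounds were screened for protection of PC12 cells against cell death after tebufenozide induction (100 nM final) of mutant Huntingtin exon 1 (Q103) fused to GFP.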
HPGD inh = HPGD (human) dehydrogenase inhibition; purified HPGD, NADH fluorescence kinetic, PGE2 substrate; actives 4.3% (n = 150,000); AID 894; Potency, µM, for inactives: at the highest dose activity change, negative = inhibition, hits mostly inhibitors; active = well fitted inhibition curve with a large enough effect, not every such curve was filed as active; inconclusive = small, poorly fitted or top-dose-only effect, or another doubt; inactive = no such curve, though single readings can be large or run the other way; note: potency is the fitted concentration of half-maximal effect; % is set by controls: 0 for no effect and ±100 for the full control effect
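NADH formation kinetics: reaction with 30 uM PGE2 and 1 mM NAD+ (final), 20 nM enzyme, Tris-HCl pH 8 with Tween 20, after 15 min compound preincubation at room temperature. Fluorescence change, last versus first of five reads.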
* marks the source's active call; other numbers are inactive results; ! = not confirmed by another sample; [ ] = another dose, or the depositor's remark. Unless noted, calls come from the whole dose curve; as a rule, active = well fitted curve in the direction sought with a large enough effect; inconclusive = small, poorly fitted or top-dose-only effect, or another doubt; inactive = no such curve, though single readings can be large; an effect the other way counts as inactive or inconclusive.

Results for CCOC(C)(C)C ?
ALDH1A1 block: 6%; IMPase Li inh: 1%; HTT ATP protect: 9%; HPGD inh: -1%

How did c1ccc(-n2nnc3cnccc32)cc1 do in these assays?
IMPase cell inh: -6; ALDH1A1 block: 1.3µM*; HTT aggregate: 7%; IMPase Li inh: 3%[38.3 µM]; HTT ATP protect: 3%; HPGD inh: -28%

What do the screens show for `COc1cc(SC#N)ccc1N=Cc1c(C)[nH]n(-c2cccc3ccccc23)c1=O`?
IMPase cell inh: -4; ALDH1A1 block: 0.45µM*; HTT aggregate: 16%; IMPase Li inh: 16%[38.3 µM]; HPGD inh: inconclusive

Results for COC(=O)CSc1nnc(-c2ccco2)n1Cc1ccco1 ?
IMPase cell inh: -1; ALDH1A1 block: 14µM*; HTT aggregate: 12%; IMPase Li inh: 11%[38.3 µM]; HTT ATP protect: 2%; HPGD inh: -20%

What do the screens show for `Cc1c(C(=O)Nc2ccc3c(c2)CCC3)cccc1[N+](=O)[O-]`?
ALDH1A1 block: 9.5µM*; HTT aggregate: -18%; IMPase Li inh: 15%; HPGD inh: -26%

Results for COC(=O)[C@H](COC(C)(C)C)NC(=O)O[C@@H]1Cc2cc(OC)ccc2O[C@H]1c1cccc(OC)c1 ?
ALDH1A1 block: -8%; IMPase Li inh: 26%; HTT ATP protect: -10%; HPGD inh: -17%

What do the screens show for `Cc1ccc2c(CN3CCN(C(=O)c4ccco4)CC3)cc(=O)oc2c1C`?
ALDH1A1 block: 25µM*; HTT aggregate: 7%; IMPase Li inh: -2%; HTT ATP protect: -16%

How did O=S(=O)(c1ccc(NC(=S)NC2CCCC2)cc1)N1CCCC1 do in these assays?
ALDH1A1 block: 14µM*; HTT aggregate: -17%; IMPase Li inh: 7%; HTT ATP protect: -3%[10 µM]

How did CN(C)/C=C/c1onc(-c2c(F)cccc2Cl)c1C#N do in these assays?
ALDH1A1 block: 3.5µM*; HTT aggregate: inconclusive; IMPase Li inh: inconclusive; HTT ATP protect: inconclusive

What do the screens show for `COc1ccc2nc3c(c([Si](C)(C)C(C)(C)C)c2c1)Cn1c-3cccc1=O`?
ALDH1A1 block: 22µM*; IMPase Li inh: 5%; HTT ATP protect: -46%; HPGD inh: inconclusive

How did CC1=C(C(=O)OCc2ccc3c(c2)OCO3)C(c2ccc(O)c([N+](=O)[O-])c2)NC(=O)N1 (stereo not drawn) do in these assays?
ALDH1A1 block: 1%; HTT aggregate: 7.1µM*; IMPase Li inh: 0%

Results for N#Cc1c(NC(=O)CSc2ncn[nH]2)sc2c1CCCCC2 ?
IMPase cell inh: -6; ALDH1A1 block: inconclusive; HTT aggregate: -31%; IMPase Li inh: 24%[38.3 µM]; HTT ATP protect: -34%; HPGD inh: -7%

Results for OCC1OC(c2ccc3c(c2)OCO3)C=CC1Oc1cc(Cl)cc(Cl)c1 (stereo not drawn) ?
ALDH1A1 block: inconclusive; HTT ATP protect: 2%[10 µM]

How did CO[C@H]1COC(=O)C/C=C\[C@@H](C)COC(=O)[C@H]2CCCN2C(=O)C/C=C\[C@H]1C do in these assays?
ALDH1A1 block: 8%[13.5 µM]; HTT ATP protect: 1%[10 µM]

Results for Cc1ccc(NC(=O)c2ccc(Cl)cc2Cl)c(C(=O)c2ccccc2)c1 ?
IMPase cell inh: 0

Results for CS(=O)(=O)c1ccc(S(=O)CC(=O)OCc2ccccc2)c([N+](=O)[O-])c1 (stereo not drawn) ?
ALDH1A1 block: 13µM*; HTT aggregate: inconclusive; IMPase Li inh: 20%

What do the screens show for `N[C@@H](CNO)C(=O)O`?
ALDH1A1 block: 10%[13.5 µM]; IMPase Li inh: -3%; HTT ATP protect: -1%[10 µM]; HPGD inh: -11%

Results for O=S(=O)(Nc1ccc2nc(-c3ccc(Br)o3)[nH]c2c1)c1ccccc1 ?
IMPase cell inh: 9; ALDH1A1 block: -16%; HTT aggregate: -33%; IMPase Li inh: -3%[38.3 µM]; HTT ATP protect: 13%; HPGD inh: -30%

What do the screens show for `COc1ccc(NC(=O)CN2CCN(CC(=O)Nc3ccccc3F)CC2)cc1OC`?
IMPase cell inh: inconclusive; ALDH1A1 block: 22µM*; HTT aggregate: 17%; IMPase Li inh: -6%[38.3 µM]; HTT ATP protect: 0%[10 µM]; HPGD inh: -9%

What do the screens show for `O=C(CCc1ccccc1)OCC(=O)c1ccc([N+](=O)[O-])cc1`?
ALDH1A1 block: 8.9µM*; HTT aggregate: 3%; IMPase Li inh: -5%; HTT ATP protect: -10%

Results for Oc1ccc2c(c1-c1c(O)c(Br)cc3c1CCCC3)CCCC2 ?
ALDH1A1 block: 2%; IMPase Li inh: 16%; HTT ATP protect: 6%; HPGD inh: -17%

What do the screens show for `Cc1ccc(C=C2C(=O)c3ccccc3C2=O)s1`?
IMPase cell inh: 2; ALDH1A1 block: 0.5µM*; HTT aggregate: -15%; IMPase Li inh: 52%[38.3 µM]; HTT ATP protect: -2%; HPGD inh: 13µM*

What do the screens show for `CCN(CC)S(=O)(=O)c1ccc(OC)c(NC(=O)c2cccc(C)c2[N+](=O)[O-])c1`?
ALDH1A1 block: 5.6µM*; HTT aggregate: -3%; IMPase Li inh: 4%

How did CCCCC(=O)NNC(=S)NC(=O)c1cccc([N+](=O)[O-])c1 do in these assays?
IMPase cell inh: 1; ALDH1A1 block: 1.8µM*; HTT aggregate: 6%; IMPase Li inh: 24%[38.3 µM]; HTT ATP protect: 5%; HPGD inh: 8.9µM*

How did COc1c2c(cc3c1C(CC(O)C(C)C)N(C)CC3)OCO2 (stereo not drawn) do in these assays?
ALDH1A1 block: 7%; IMPase Li inh: 4%; HTT ATP protect: -26%; HPGD inh: -2%

How did CC(C)C1=C[C@@]23CC[C@@H]4[C@](C)(CCC[C@@]4(C)C(=O)O)[C@@H]2C[C@@H]1[C@@H](C(=O)O)[C@@H]3C(=O)O do in these assays?
ALDH1A1 block: 13%[13.5 µM]; IMPase Li inh: -11%; HTT ATP protect: -11%[10 µM]; HPGD inh: -6%

Results for Fc1ccccc1N1CCN(C(c2cccs2)c2nnnn2CCc2ccccc2)CC1 (stereo not drawn) ?
IMPase cell inh: 7; ALDH1A1 block: inconclusive; HTT aggregate: -9%; IMPase Li inh: -5%[38.3 µM]; HTT ATP protect: 36%; HPGD inh: -10%

Results for COCCOC(=O)/C(C#N)=C/c1cn(Cc2ccccc2)nc1-c1cccnc1 ?
ALDH1A1 block: 20µM*; HTT aggregate: 11%[9.22 µM]; IMPase Li inh: 1%; HTT ATP protect: -12%
